PubChem BioAssay (NCI)
About 79,000 compounds went through this panel and 15% of them were active in at least one assay; those are over-represented in the sample as a whole. The source made the active and inactive calls. Rule as the data show it: active = growth inhibition above about 70%; inactive = the rest.

What was measured:
[1] = NCI Yeast Anticancer Drug Screen. Data for the rad52 strain (AID 147);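 also: 0% = growth of vehicle-treated control cultures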; conditions: S. cerevisiae rad52 mutant growth inhibition, active compounds read high
In short: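 Vehicle-treated cultures served as the reference for growth inhibition of compound-exposed yeast bearing a DNA repair mutation.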

[2] = NCI Yeast Anticancer Drug Screen. Data for the rad50EPP+ strain (AID 151);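 also: 0% = growth of vehicle-treated control cultures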; conditions: S. cerevisiae rad50 mutant strain, active compounds read high
In short: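 In this screen, rad50EPP+ yeast were exposed to compounds. Growth inhibition was scored against vehicle-treated controls.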

[3] = NCI Yeast Anticancer Drug Screen. Data for the mgt1 strain (AID 153); conditions: S. cerevisiae mgt1 mutant growth inhibition, active compounds read high
In short: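 mgt1 strain exposed; growth vs vehicle control recorded as inhibition.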

[4] = NCI Yeast Anticancer Drug Screen. Data for the rad50 strain (AID 155);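 also: 0% = growth of vehicle-only cultures of the same strain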; conditions: S. cerevisiae rad50 strain growth inhibition, active compounds read high
In short: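 Yeast carrying a defined DNA repair defect were exposed to test compounds, and growth was compared with vehicle-treated controls to give percent inhibition.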

[5] = NCI Yeast Anticancer Drug Screen. Data for the mec2-1 strain (AID 157); conditions: S. cerevisiae mec2-1 strain, active compounds read high
In short: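 Vehicle-treated cultures served as reference for growth inhibition of compound-exposed mec2-1 yeast.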

[6] = NCI Yeast Anticancer Drug Screen. Data for the rad14 strain (AID 159);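 also: 0% = growth of vehicle-treated control cultures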; conditions: S. cerevisiae rad14 strain growth inhibition, active compounds read high
In short: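 Yeast cells carrying a defined DNA-repair defect were exposed to compounds, and growth inhibition was calculated relative to vehicle-treated control cultures.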

[7] = NCI Yeast Anticancer Drug Screen. Data for the sgs1 mgt1 strain (AID 161);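 also: 0% = growth of cultures given vehicle only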; conditions: S. cerevisiae sgs1 mgt1 strain, active compounds read high
In short: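 Genetically altered yeast, compound exposure, growth inhibition relative to vehicle.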

[8] = NCI Yeast Anticancer Drug Screen. Data for the CLN2oe strain (AID 163);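 also: 0% = growth of vehicle-only control cultures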; conditions: S. cerevisiae CLN2oe strain, active compounds read high
In short: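 Inhibition relative to vehicle-treated yeast is reported. Cells: strain with genetic alteration in cell-cycle control, grown with compound.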

[9] = NCI Yeast Anticancer Drug Screen. Data for the cln2 rad14 strain (AID 165);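 also: 0% = growth equal to vehicle treated cultures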; conditions: S. cerevisiae cln2 rad14 strain, active compounds read high
In short: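 Each compound was tested on cln2 rad14 yeast. Inhibition of growth was calculated against vehicle-exposed controls.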

[10] = NCI Yeast Anticancer Drug Screen. Data for the bub3 strain (AID 167); conditions: S. cerevisiae bub3 mutant strain, active compounds read high
In short: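 Compounds were applied to a genetically altered yeast strain carrying a cell-cycle control defect. Growth inhibition was scored against vehicle-treated controls.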

[11] = NCI Yeast Anticancer Drug Screen. Data for the wt2 strain (AID 169);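 also: 0% = growth of vehicle-treated yeast cultures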; conditions: S. cerevisiae wt2 strain growth inhibition, active compounds read high
In short: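 Inhibition of yeast growth was determined after compound treatment, normalised to controls receiving only vehicle.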

[12] = NCI Yeast Anticancer Drug Screen. Data for the mlh1 strain (AID 171);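 also: 0% = growth of vehicle-treated control cultures of the same strain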; conditions: S. cerevisiae mlh1 strain growth inhibition, active compounds read high
In short: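 Vehicle-normalised growth inhibition of a repair- or checkpoint-altered yeast strain following compound treatment.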

[13] = NCI Yeast Anticancer Drug Screen. Data for the sgs1 strain (AID 173);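 also: 0% = growth of vehicle-only control cultures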; conditions: S. cerevisiae sgs1 mutant, active compounds read high
In short: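 Screen format: yeast with repair or checkpoint alterations, compound exposure, growth read relative to vehicle.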

[14] = NCI Yeast Anticancer Drug Screen. Data for the mlh1 rad18 strain (AID 175); conditions: S. cerevisiae mlh1 rad18 strain growth inhibition, active compounds read high
In short: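 Vehicle-treated cultures served as the reference for growth inhibition in a yeast strain carrying DNA damage repair alterations exposed to each compound.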

[15] = NCI Yeast Anticancer Drug Screen. Data for the rad18 strain (AID 177); conditions: S. cerevisiae rad18 mutant growth inhibition, active compounds read high
In short: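 Test articles were incubated with altered yeast defective in DNA damage repair. Results are given as inhibition of growth versus vehicle.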

[16] = at 5.0 µM (retest, dose inferred, filed as 0.5)
[17] = at 50.0 µM (retest, dose inferred, filed as 5.0)

Measured: growth inhibition

Cc1cc(N=Nc2ccc(S(=O)(=O)[O-])cc2)cc(C(=O)[O-])c1[O-].NC1CCCCC1N.[Na+].[Pt+4]
inactive: [1]; at 1.2 µM 6% | [1]; at 3.7 µM 33% | [2]; at 1.2 µM 25% | [3]; at 1.2 µM 34% | [3]; at 3.7 µM 66% | [4]; at 1.2 µM -23% | [4]; [16] 20% | [5]; at 1.2 µM 9% | [5]; [16] 32% | [6]; at 1.2 µM -4% | [6]; at 3.7 µM 52% | [7]; [16] 68% | [8]; at 1.2 µM 5% | [8]; at 3.7 µM 21% | [9]; [16] 49% | [10]; at 1.2 µM -21% | [10]; at 3.7 µM 40% | [10]; [16] 50% | [11]; at 1.2 µM -2% | [12]; at 1.2 µM 7% | [12]; at 3.7 µM 66% | [13]; at 1.2 µM 21% | [13]; at 3.7 µM 63% | [14]; [16] 33% | [15]; at 1.2 µM -26% | [15]; at 3.7 µM 42%
active: [1]; at 11.0 µM 99% | [1]; at 33.0 µM 98% | [1]; at 100.0 µM 98% | [2]; at 3.7 µM 95% | [2]; at 11.0 µM 99% | [2]; at 33.0 µM 99% | [2]; at 100.0 µM 98% | [3]; at 11.0 µM 99% | [3]; at 33.0 µM 99% | [3]; at 100.0 µM 98% | [4]; at 3.7 µM 84% | [4]; at 11.0 µM 98% | [4]; at 33.0 µM 98% | [4]; [17] 98% | [4]; at 50.0 µM 87.7% | [4]; at 100.0 µM 98% | [5]; at 3.7 µM 77% | [5]; at 11.0 µM 99% | [5]; at 33.0 µM 99% | [5]; [17] 99% | [5]; at 50.0 µM 91.2% | [5]; at 100.0 µM 98% | [6]; at 11.0 µM 98% | [6]; at 33.0 µM 98% | [6]; at 100.0 µM 98% | [7]; [17] 99% | [7]; at 50.0 µM 92% | [8]; at 11.0 µM 95% | [8]; at 33.0 µM 99% | [8]; at 100.0 µM 98% | [9]; [17] 97% | [9]; at 50.0 µM 92% | [10]; at 11.0 µM 99% | [10]; at 33.0 µM 98% | [10]; [17] 98% | [10]; at 50.0 µM 90.2% | [10]; at 100.0 µM 98% | [11]; at 3.7 µM 93% | [11]; at 11.0 µM 98% | [11]; at 33.0 µM 98% | [11]; at 100.0 µM 97% | [12]; at 11.0 µM 99% | [12]; at 33.0 µM 99% | [12]; at 100.0 µM 98% | [13]; at 11.0 µM 99% | [13]; at 33.0 µM 99% | [13]; at 100.0 µM 99% | [14]; [17] 98% | [14]; at 50.0 µM 85.8% | [15]; at 11.0 µM 97% | [15]; at 33.0 µM 98% | [15]; at 100.0 µM 98%
